High-throughput results deposited in PubChem BioAssay by several laboratories.
Granule exo inh: lytic granule exocytosis inhibition | 0.66% of 360,000 active | TALL-104 LAMP-1 surface exposure, flow cytometry; cells stimulated with thapsigargin and PMA | AID 651702 | inhibition, % at 10 µM;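 active = inhibition above about 55%, limit read from the data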
rCAG binder: molecules binding r(CAG) RNA repeats; AID 651821; inhibition, % at 3 µM; r(CAG) RNA repeat, TO-PRO-1 dye displacement fluorescence; 1.3% of 370,000 active;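 active = inhibition above the plate cutoff, the mean of all test compounds on that plate plus 3 SD, cut at about 35% in these data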;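 note: higher means more dye released from RNA so lower well fluorescence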
PG9 Ab binder: binds the HIV-1 gp120 antibody PG9; 0.43% of 360,000 active; TR-FRET gp120-PG9 antibody binding; inhibition, % at 6.7 µM; in the data active = inhibition above about 8.5%
ABCB6 inh 2: inhibitors of human ABC transporter ABCB6; K562-ABCB6 porphyrin accumulation, flow cytometry, 1 h; stronger effect = lower value; AID 602162; fluorescence ratio to DMSO, % at 10 µM; 0.19% of 360,000 active;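 active = fluorescence ratio to DMSO below 75%, the collection mean minus 3 SD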;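 note: signal is porphyrin accumulated inside mitochondria; lower ratio means ABCB6 inhibition with less porphyrin fluorescence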
Target sequence (Q9NP58 whole entry, looked up): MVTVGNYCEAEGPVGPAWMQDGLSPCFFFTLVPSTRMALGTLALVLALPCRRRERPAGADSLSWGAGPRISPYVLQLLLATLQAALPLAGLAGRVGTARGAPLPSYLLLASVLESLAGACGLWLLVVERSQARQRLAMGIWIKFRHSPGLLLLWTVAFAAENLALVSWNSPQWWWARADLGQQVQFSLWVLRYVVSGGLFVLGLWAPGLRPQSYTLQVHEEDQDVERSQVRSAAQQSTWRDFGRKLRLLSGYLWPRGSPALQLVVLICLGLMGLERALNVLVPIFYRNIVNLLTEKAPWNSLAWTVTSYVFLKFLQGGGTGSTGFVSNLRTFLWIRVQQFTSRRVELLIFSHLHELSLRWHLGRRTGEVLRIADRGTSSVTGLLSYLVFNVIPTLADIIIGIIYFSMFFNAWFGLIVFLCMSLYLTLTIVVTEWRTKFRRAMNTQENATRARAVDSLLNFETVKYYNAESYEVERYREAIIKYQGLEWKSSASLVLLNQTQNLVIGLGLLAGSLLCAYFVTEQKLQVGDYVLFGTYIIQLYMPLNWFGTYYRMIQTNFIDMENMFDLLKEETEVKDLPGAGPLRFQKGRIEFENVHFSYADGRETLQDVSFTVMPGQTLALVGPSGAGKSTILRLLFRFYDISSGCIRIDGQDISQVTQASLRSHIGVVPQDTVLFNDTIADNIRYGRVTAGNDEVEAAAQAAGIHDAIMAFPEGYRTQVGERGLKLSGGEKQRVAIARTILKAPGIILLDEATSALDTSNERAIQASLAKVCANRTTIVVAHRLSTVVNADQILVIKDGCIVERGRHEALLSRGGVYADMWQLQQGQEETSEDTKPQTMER
rCAG bind conf: r(CAG) RNA repeat binding, confirmation | shares compounds with rCAG binder | TO-PRO-1 dye displacement fluorescence | inhibition, % at 3 µM | 70% of 4,300 active | AID 652065;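 active = inhibition above a per-plate cutoff, the mean inhibition of sample wells plus 3 SD, cut at about 35% in these data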;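 note: loss of TO-PRO-1 fluorescence as compound displaces dye from 1x1 AA loop RNA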
DNA CAG counter: DNA CAG dye complex inhibition counter-screen. shares compounds with rCAG binder. d(CAG) DNA oligo TO-PRO-1 dye displacement, fluorescence. inhibition, % at 3 µM. 94% of 4,300 active. AID 652068;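 active = inhibition above its plate's cutoff, the mean test-well inhibition plus 3 SD, cut at about 4.8% in these data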;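 note: hits displace the dye from DNA and so lower well fluorescence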
dCAG dye DR: DNA CAG dye complex inhibition, dose response counter-screen; shares compounds with rCAG binder; DNA CAG/GTC duplex TO-PRO-1 dye displacement fluorescence; IC50, µM; 20% of 250 active; in the data active = IC50 below about 10 µM
Hits are given with their value; i = inactive; nt = no result shown; ! = not confirmed by another sample. A selection: hits, their analogues and other compounds. The true share with any hit is near 2.5%.

SMILES | Granule exo inh | rCAG binder | PG9 Ab binder | ABCB6 inh 2 | rCAG bind conf | DNA CAG counter | others
O=C(CSc1ccccc1)Nc1ccc(S(=O)(=O)Nc2ncccn2)cc1 | i | i | i | i | nt | nt
COC(=O)[C@H](CC(C)C)NC(=O)Nc1ccc(S(N)(=O)=O)cc1 | i | i | i | i | nt | nt
COc1ccc2nc(-c3ccco3)c(-c3ccco3)nc2c1 | i | 58.6 | i | i | i | 12.9
COC(=O)[C@H](CC(C)C)N(CCCc1cn(Cc2ccccc2)nn1)S(=O)(=O)c1ccccc1Br | nt | i | nt | nt | nt | nt
COC(=O)c1sccc1NC(=O)CSc1ccccc1NS(=O)(=O)c1ccccc1Cl | i | 35.5 | i | i | 61.9 | 19.9
CCOC(=O)c1c(C)n(C)c2cc(Br)c(O)c(O)c12 | i | i | i | i | nt | nt
O=C(NCc1cccnc1)c1cc(C2CCCN(S(=O)(=O)c3cccs3)C2)on1 (stereo unspecified) | i | i | i | i | nt | nt
COc1ccc(C(=O)/C=C/c2ccsc2)cc1CSCC(=O)O | i | i | i | i | nt | nt
O=C(O)c1ccccc1NC(c1ccccc1)c1ccc(Cl)cc1 (stereo unspecified) | i | 58.2 | i | i | 54.4 | 11.5 | dCAG dye DR=i
COc1ccc(Cn2c(O)c(/C=N/NC(=O)c3cccnc3)c3ccccc3c2=O)cc1 | i | 75 | i | i | 71 | 33 | dCAG dye DR=i
Cc1ccc(NC(=O)COc2cccc(/C=C3\SC(=S)N(CCC(=O)O)C3=O)c2)cc1Cl | i | i | i | i | nt | nt
CCCc1nc2c(nnn2Cc2ccccc2Cl)c(=O)[nH]1 | i | i | i | i | nt | nt
O=C(O)c1ccc(N/N=C/c2ccc(-c3ccc(Br)cc3)o2)cc1 | i | 49 | i | i | 49 | 14
CNc1nc(Nc2ccc(C)c(Cl)c2)c2cnn(C)c2n1 | i | i | i | i | nt | nt
CCOC(=O)C1(Cc2cccc(OC)c2)CCN(Cc2ccc(OC)c(O)c2)CC1 | i | i | i | i | nt | nt
Cc1cccc(NC(=O)CN2C(=O)N/C(=C\c3ccccc3OCc3ccc(C(=O)O)cc3)C2=O)c1 | i | 61 | i | i | 67 | 31
CCn1cc(CN2CCC(Oc3ccc(C(=O)N4CCCCC4)cc3)CC2)cn1 | i | i | i | i | nt | nt
COc1ccc(CC(N)c2csc(NC(=O)Nc3cccc(C(F)(F)F)c3)n2)cc1 (stereo unspecified) | i | 47.0 | i | i | i | 7.1
Cc1ccc(S(=O)(=O)N2[C@@H](c3ccc(Br)cc3)C(C(=O)O)=CC[C@H]2c2ccc(Cl)c(Cl)c2)cc1 | i | 87 | i | i | 82 | 52
CC1=C(C)CC(C(=O)Nc2nc(-c3ccc(C)cc3C)c(C)s2)C(C(=O)O)C1 (stereo unspecified) | i | 54.2 | i | i | 55.5 | 23.4 | dCAG dye DR=i
CCOC(=O)c1sc(NC(=O)CSc2n[nH]c(-c3ccccc3)n2)c(C#N)c1C | i | 60.2 | i | i | 55.6 | 19.3
O=C(Nc1ccc(C(=O)O)cc1)/C(=C\C=C\c1ccccc1)NC(=O)c1ccccc1Br | i | 54 | i | i | 35 | 12
CC(=O)n1nc(-c2ccccc2)nc1NCc1cccs1 | i | i | i | i | nt | nt
COc1ccc(CC(N)c2csc(NC(=O)Nc3ccc(F)cc3)n2)cc1 (stereo unspecified) | i | 42.6 | i | i | i | 9.5
COc1cccc(C(=O)Nc2nnc(S(=O)(=O)Nc3cccc(C)c3)s2)c1 | i | i | i | i | nt | nt
SMILES | Granule exo inh | rCAG binder | PG9 Ab binder | ABCB6 inh 2 | rCAG bind conf | DNA CAG counter | others
CCc1nnc(NS(=O)(=O)c2ccc(NC(=O)c3cccc(OC)c3)cc2)s1 | i | 39 | i | i | i | 5.5
CCCCC[C@H](C)N1C[C@H](COCc2ccccc2)Oc2cc(N3CC[C@H](N(C)C)C3)ccc2S1(=O)=O | i | i | i | i | nt | nt
CCn1c2ccccc2c2cc(C=Nn3c(-c4ccccc4C)n[nH]c3=S)ccc21 | nt | 49.0 | nt | nt | 56.0 | 23.1
NC1=NC(=O)/C(=C/c2ccccc2OCC(=O)Nc2ccc(F)cc2)S1 | i | i | i | i | nt | nt
COc1ccc(OC)c(CN2CCN(C(=O)c3ccc(S(=O)(=O)Nc4ccccc4F)cc3)CC2)c1 | i | i | i | i | nt | nt
CCOc1cc(N2CCOCC2)c(OCC)cc1NC(=O)c1cnccn1 | i | i | i | i | nt | nt
O=C(O)c1ccc(N/N=C/c2ccc(OC(=O)c3ccccc3Cl)cc2)cc1 | i | 80.5 | i | i | 68.5 | 28.1
CC(=O)c1cccc(OCC(=O)Nc2cccc(C(=O)Nc3c(C)n(C)n(-c4ccccc4)c3=O)c2)c1 | i | i | i | i | nt | nt
O=C(O)c1ccccc1NS(=O)(=O)c1ccc2c3c(cccc13)C(=O)N2 | i | i | i | i | nt | nt
Cc1cc(OCC(=O)NCc2cccnc2)c2c(C)c(Cc3ccccc3)c(=O)oc2c1 | i | i | i | i | nt | nt
CCCCC[C@@H]1C=C(C(=O)O)[C@H](c2ccc(Cl)c(Cl)c2)N1S(=O)(=O)c1ccc(C)cc1 | i | 85.1 | i | i | 86.8 | 52.9
O=C(NCc1cccnc1)c1cc(C(=O)C2CC2)c[nH]1 | i | i | i | i | nt | nt
c1cn2c(NC3CCCCC3)c(-c3ccc(SC4CCCCC4)cc3)nc2cn1 | i | 49.7! | i | i | 36.8 | 8.3 | dCAG dye DR=i
O=C(O)c1cccc(CSc2nc(-c3ccc(Cl)cc3)cc(C(F)(F)F)n2)c1 | i | 68 | i | i | 71 | 33 | dCAG dye DR=i
COc1cc(/C=N/N=C2\CC3CCC2(C)C3(C)C)ccc1O (stereo unspecified) | i | i | i | i | nt | nt
N#C/C(=C\c1ccc(OCc2ccc(C(=O)O)cc2)cc1)C(=O)NCc1ccccc1 | i | 41.0 | i | i | i | 5.9
O=C(CSc1ccc(Br)c2cccc(Cl)c12)Nc1ccc(S(=O)(=O)Nc2nccs2)cc1 | i | 77 | i | i | 75 | 43
CCCSc1nsc(NC(=O)Nc2ccc(F)cc2F)n1 | i | i | i | i | nt | nt
CCc1nnc(NS(=O)(=O)c2ccc(N3C(=O)C4CC=C(Cl)CC4C3=O)cc2)s1 (stereo unspecified) | i | 49 | i | i | i | 7.6
O=S(=O)(Nc1ncnc2c1oc1ccccc12)c1ccc(Cl)s1 | i | 35.7 | i | i | i | i
Cc1ccc(C(=O)NC(Cc2cccc(C(F)(F)F)c2)C(=O)O)cc1 (stereo unspecified) | i | i | i | i | nt | nt
O=C(O)C1CCCN1c1nc(-c2ccc(Cl)c(Cl)c2)cc(C(F)(F)F)n1 (stereo unspecified) | i | 43.6 | i | i | 43.0 | 12.2 | dCAG dye DR=i
CC(=O)Nc1ccc(S(=O)(=O)N(C)c2ccccc2)cc1 | i | i | i | i | nt | nt
CC1(C(=O)NS(=O)(=O)c2ccc3c(c2)CCO3)CCN1C(=O)CCC1CCCC1 (stereo unspecified) | i | i | i | i | nt | nt
COc1ccc(CN(CC(=O)NCc2ccccc2)C(=O)CCC(=O)Nc2cc(C)ccn2)cc1 | i | i | i | i | nt | nt
Cc1ccccc1NC(=O)CN1C(=O)N/C(=C\c2ccccc2OCc2ccc(C(=O)O)cc2)C1=O | i | 43 | i | i | i | 7.8
COc1ccc(Br)c2oc(S)cc(=O)c12 | i | 41 | i | i | i | 7.6
CCCN(CCC)CC(O)Cn1cc(/C=C/C(=O)c2cccs2)c2ccccc21 (stereo unspecified) | i | i | i | i | nt | nt
